For 29 compounds, Potency results are on record in PubChem BioAssay (NCATS).

Inconclusive results are not listed. The source made the active and inactive calls. Unless noted, calls follow the shape of the dose curve; as a rule, active = well fitted curve in the direction sought with a large enough effect; inconclusive = small, poorly fitted or top-dose-only effect, or another doubt; inactive = no such curve, though single readings can be large; an effect the other way counts as inactive or inconclusive.

The target in assay [1] is Aldehyde dehydrogenase, mitochondrial (Homo sapiens) (UniProt P05091). As to the kind of experiment: qHTS for Inhibitors of the Aldehyde Dehydrogenase Family (ALDH2) Confirmatory screens (AID 2061303; active = well fitted inhibition curve with a large enough effect; title and protocol of this record describe different tests; also: nearly all actives have a fitted effect of over 45% in size; also: potency is read from the fitted curve at half-maximal effect). The following applies: ALDH inhibition qHTS; series mostly up to 45.4 µM. In general terms: Quantitative high-throughput screening tests each substance at several concentrations.

Assay [2] addresses Retinaldehyde dehydrogenase 3 (Homo sapiens) (UniProt P47895). As to the kind of experiment: qHTS for Inhibitors of the Aldehyde Dehydrogenase Family (ALDH1A3) Confirmatory screens (AID 2061311). Also: nearly all actives have a fitted effect of over 60% in size. Also: potency is read from the fitted curve at half-maximal effect. The note with it: ALDH inhibition qHTS; series mostly up to 46 µM.
Assay [3] deals with Retinal dehydrogenase 2 (Homo sapiens) (UniProt O94788). The assay can be described thus: qHTS for Inhibitors of the Aldehyde Dehydrogenase Family (ALDH1A2) Confirmation screens (AID 2061314). Also: nearly all actives have a fitted effect of over 65% in size. Also: potency is read from the fitted curve at half-maximal effect. The note with it: ALDH1A2 enzyme inhibition qHTS confirmation; series mostly up to 45.9 µM.
In assay [4] the target is Aldehyde dehydrogenase 1A1 (Homo sapiens) (UniProt P00352). The assay can be described thus: qHTS for Inhibitors of the Aldehyde Dehydrogenase Family (ALDH1A1) Confirmatory screens (AID 2061316). Also: nearly all actives have a fitted effect of over 65% in size. Also: potency is read from the fitted curve at half-maximal effect. The note with it: ALDH inhibition qHTS; series mostly up to 47.3 µM.
Assay [5] deals with Retinaldehyde dehydrogenase 3 (Homo sapiens) (UniProt P47895). The assay can be described thus: qHTS for Inhibitors of the Aldehyde Dehydrogenase Family (ALDH1A3) Primary screen (AID 2061315). The following applies: ALDH inhibition qHTS; series mostly up to 56 µM.
In assay [6] the target is Aldehyde dehydrogenase, mitochondrial (Homo sapiens) (UniProt P05091). As to the kind of experiment: qHTS for Inhibitors of the Aldehyde Dehydrogenase Family (ALDH2) Primary screen (AID 2061308). Also: nearly all actives have a fitted effect of over 55% in size. The following applies: ALDH2 enzyme inhibition qHTS, 1536-well; series mostly up to 56 µM.
Assay [7] deals with Retinaldehyde dehydrogenase 3 (Homo sapiens) (UniProt P47895). The assay can be described thus: qHTS for Inhibitors of the Aldehyde Dehydrogenase Family (ALDH1A3) Validation screen (AID 2061312). Also: potency is read from the fitted curve at half-maximal effect; nearly all actives have a fitted effect of over 45% in size. The following applies: ALDH1A3 enzyme inhibition qHTS validation, fluorescence; series mostly up to 84.7 µM.

For `O=C(Nc1cccc(C(F)(F)F)c1)c1cc(-c2ccc(Cl)cc2)on1`, the Potency entry in assay [1], in assay [2] and in assay [3] was “inactive” each time.
With `CCOC(=O)Cn1c(=O)oc2cc(S(=O)(=O)N3CCN(c4ccc(C(C)=O)cc4)CC3)ccc21`, the Potency in assay [1] was 7.08 µM (active); in assay [2] it was 0.355 µM (active). The Potency entry in assay [3] is “inactive”.
`Cc1cccc(-c2ccc(C=O)cc2)c1`: the Potency was 12.6 µM (active) in assay [1], 0.047 µM (active) in assay [2], 39.8 µM (active) in assay [3] and 9.37 µM (active) in assay [4].
For the compound `CCOc1ccc(CCNC(=O)c2ccc(N3N=C(C)CC3=O)cc2)cc1OCC`, the Potency in assay [1] was 1.26 µM (active); in assay [2], 0.1 µM (active); in assay [3], 0.896 µM (active); in assay [4], 0.896 µM (active). Moreover, the Potency entry in assay [5] is “inactive”.
As to `Cc1cc(C)nc(NC(=C(C#N)C#N)N2CCN(c3cccc(C(F)(F)F)c3)CC2)c1`, in assay [1], the Potency is 14.2 µM (active). In addition, the Potency result in assay [6] and in assay [5] was “inactive” each time.
For the compound `O=c1[nH]c2ccc(NCc3ccc(-c4ccc(F)cc4)o3)cc2[nH]1`, in assay [1], the Potency was 0.914 µM (active). Besides, the Potency entry in assay [2] and in assay [3] was “inactive” in each case.
In the case of `CCOc1ccc(NC(=O)N2CCN(c3ccc(Cl)c(Cl)c3)CC2)cc1`, the Potency entry in assay [1], in assay [2], in assay [3] and in assay [4] was “inactive” each time.
Take `COc1ccc(Cn2c(=O)[nH]c3cc(C(=O)N4CCN(c5ccccc5)CC4)ccc3c2=O)cc1`: the Potency entry in assay [1], in assay [2], in assay [3] and in assay [4] was “inactive” in each case.
As for `O=C(NCc1ccc(F)cc1)c1ccc2nnc(-c3cccc(C(F)(F)F)c3)n2c1`, the Potency entry in assay [1], in assay [2], in assay [3] and in assay [4] was “inactive” throughout.
Turning to `COc1ccc(NC(c2nnc(-c3ccccc3)o2)c2ccccc2F)cc1Cl` (stereo not drawn), the Potency result in assay [1], in assay [2], in assay [3] and in assay [4] was “inactive” in each case.
In the case of `CCn1cc2nc(SCc3ccc(F)cc3)n(CCc3ccccc3)c(=O)c2n1`, the Potency is 14.1 µM (active) in assay [1], 0.562 µM (active) in assay [2] and 7.94 µM (active) in assay [3]. Further, the Potency result in assay [4] is “inactive”.
For the compound `CC1(C)CCC(C)(C)c2cc3c(cc21)Sc1ccccc1N=C3c1ccc(C(=O)O)cc1`, the Potency result in assay [1], in assay [2], in assay [3] and in assay [5] was “inactive” each time. For the same compound, the Potency in assay [7] was 6.31 µM (active).
As for `N#Cc1nc(NCC(F)F)nc(Nc2cc(F)cc(F)c2)n1`, the Potency entry in assay [1], in assay [6], in assay [5] and in assay [4] was “inactive” in each case.
As to `COc1ccc(CN(Cc2ccccc2)C(=O)c2ccccc2N)cc1COc1ccc(NC(C)=O)cc1`, the Potency result in assay [1], in assay [6] and in assay [5] was “inactive” throughout.
Regarding `O=C(Nc1ccc2c(c1)OCO2)Nc1nnc(-c2ccncc2)s1`, the Potency result in assay [1], in assay [6], in assay [5] and in assay [4] was “inactive” throughout.
Take `COc1cccc(N2CCN(c3nc(C(=O)NCc4cccc(C)c4)cs3)CC2)c1`: the Potency result in assay [1], in assay [2] and in assay [3] was “inactive” each time.
For `Cc1ccc(NC(=O)N2CCN(c3ccc(Cl)c(Cl)c3)CC2)cc1`, the Potency entry in assay [1], in assay [2], in assay [3] and in assay [4] was “inactive” each time.
In the case of `O=C(Nc1cccc(-c2nn3c(=O)cc(N4CCNCC4)nc3s2)c1)c1ccncc1`, the Potency in assay [1] is 7.08 µM (active); in assay [2] it was 28.2 µM (active); in assay [3], 14.1 µM (active); in assay [4], 3.18 µM (active). Also, the Potency entry in assay [5] was “inactive”.
In the case of `Cc1ccc(NC(=O)c2cc(-c3ccc(Br)s3)nc3ccccc23)cc1F`, the Potency entry in assay [1], in assay [2], in assay [3] and in assay [4] was “inactive” in each case.
Consider `COc1cccc(-c2cccc(C(=O)N3CCN(C(=O)Nc4ccccc4)CC3)c2)c1`, for which the Potency entry in assay [1], in assay [2] and in assay [3] was “inactive” in each case.
Turning to `NCCCNc1ncnc2ccc(-c3ccc4c(c3)OCO4)cc12`, the Potency result in assay [1] and in assay [6] was “inactive” each time. For the same compound, the Potency in assay [4] was 11.3 µM (active).
As for `O=S(=O)(Nc1ccc(O)c(NS(=O)(=O)c2ccccc2)c1)c1ccccc1`, the Potency entry in assay [1], in assay [6] and in assay [5] was “inactive” in each case. For the same compound, the Potency in assay [4] was 2.83 µM (active).
As for `Cc1noc2c(NCCc3ccccn3)cc(-c3ccccn3)nc12`, the Potency result in assay [1] was “inactive”. For the same compound, in assay [2], the Potency is 14.1 µM (active).
In the case of `CCOC(=O)c1ccc(N2CCN(c3cccc(Cl)c3)CC2)c(NC(=O)Nc2ccc(Cl)cc2)c1`, the Potency result in assay [1], in assay [2], in assay [3] and in assay [4] was “inactive” each time.
Turning to `CC(=O)Nc1sc2c(c1-c1nc3ccccc3s1)CN(C1COC1)C2`, the Potency in assay [1] is 12.7 µM (active); in assay [2], 8.96 µM (active); in assay [3], 8.96 µM (active); in assay [4] it was 2.52 µM (active). In assay [5], the Potency result was “inactive”.
For `COc1ccc(N2CCN(C(=S)Nc3cc(C)ccn3)CC2)cc1`, the Potency in assay [1] was 10.1 µM (active); in assay [2], 22.5 µM (active); in assay [3], 12.7 µM (active); in assay [4], 3.18 µM (active).
As to `Cc1ccc(-n2nc(C)c3c(C(=O)Nc4ccc(Br)c(C)c4)cc(C)nc32)cc1`, the Potency entry in assay [1], in assay [2] and in assay [3] was “inactive” each time.
In the case of `Cn1nnnc1Sc1ncnc2scc(-c3ccc([N+](=O)[O-])cc3)c12`, the Potency result in assay [1], in assay [6] and in assay [5] was “inactive” in each case.
As for `CC(C)c1ccc(S(=O)(=O)c2cnc(SCC(=O)Nc3ccc4c(c3)OCCO4)[nH]c2=O)cc1`, the Potency result in assay [1], in assay [2] and in assay [5] was “inactive” in each case. In addition, in assay [3], the Potency is 10.1 µM (active).
